Screening results deposited in PubChem BioAssay by several laboratories.
This is a sample that favours compounds with a hit; in the whole collection about 2.9% have one here.
ERb SRC1 inh = ER-beta (human) coactivator binding inhibition; inhibition, % at 25.6 µM; hit rate 1.3% among 86,000; TR-FRET ER-beta LBD / SRC1-Cy5 peptide binding; receptor agonist-loaded with 1 µM estradiol; Q92731; AID 633;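 active = compounds whose percent inhibition of the receptor-coactivator binding signal exceeds about 50% in the single-dose screen, limit read from the data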;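 note: 0% = receptor plus peptide wells without compound and 100% = peptide-only wells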
Candida biofilm = kills Candida albicans biofilms; C. albicans biofilm + clotrimazole, Alamar Blue; inhibition, % at 6 µM; hit rate 0.14% among 85,000;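 active = inhibition above 20%; inactive = inhibition below 20%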;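 note: preformed 24 hr biofilms exposed to compound for 48 hr; 0% = biofilm without compound and 100% = blank killed by clotrimazole plus chlorhexidine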
ERa coact inh = blocks coactivator binding to human estrogen receptor alpha | P03372 | TR-FRET ER-alpha LBD / SRC-1 peptide, estradiol-bound | inhibition, % at 25.6 µM | hit rate 1.7% among 86,000; in the data active = inhibition above about 50%;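 note: 0% = receptor plus peptide control and 100% = peptide only without receptor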
Target sequence (P03372 whole entry, looked up, the tested form may be a part): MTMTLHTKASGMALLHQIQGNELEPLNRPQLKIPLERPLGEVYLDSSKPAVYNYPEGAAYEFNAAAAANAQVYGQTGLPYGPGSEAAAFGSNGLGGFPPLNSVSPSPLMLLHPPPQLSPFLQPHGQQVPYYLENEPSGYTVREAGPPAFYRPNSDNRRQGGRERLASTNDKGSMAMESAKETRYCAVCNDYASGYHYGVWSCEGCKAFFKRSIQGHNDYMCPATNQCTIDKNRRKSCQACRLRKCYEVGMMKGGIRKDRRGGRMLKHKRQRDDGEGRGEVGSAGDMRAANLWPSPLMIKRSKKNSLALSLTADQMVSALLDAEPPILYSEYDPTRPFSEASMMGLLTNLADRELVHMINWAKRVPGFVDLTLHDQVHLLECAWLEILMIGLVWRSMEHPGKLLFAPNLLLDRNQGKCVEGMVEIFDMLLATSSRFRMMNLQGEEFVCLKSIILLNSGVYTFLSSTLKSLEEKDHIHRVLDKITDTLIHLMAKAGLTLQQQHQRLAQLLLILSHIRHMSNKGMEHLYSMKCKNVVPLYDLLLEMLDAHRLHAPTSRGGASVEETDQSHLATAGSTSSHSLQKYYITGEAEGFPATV
E-sel TNF inh = blocks E-selectin expression induced by TNF alpha; AID 1246; hit rate 0.71% among 120,000; inhibition, % at 2 µM; HUVEC TNFa-induced E-selectin immunofluorescence, high content;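 active = inhibition above the batch mean plus 3 SD, and confirmed as a hit on visual image review, cut at about 43% in these data; inconclusive = passes the inhibition cutoff but fails visual image review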;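 note: 0% = TNF-stimulated DMSO wells and 100% = unstimulated control wells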
ERa SRC1 pot = ER-alpha (human) coactivator binding potentiation; P03372; coactivator binding (% of control), % at 25.6 µM; hit rate 1.3% among 86,000; TR-FRET ERalpha-LBD/SRC-Cy5 coactivator binding, 2 h; 100 = basal binding, no effect; in the data active = activity above about 200%;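 note: binding measured in presence of low estradiol as agonist stimulus; 0% = peptide alone without receptor and 100% = receptor with peptide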
F-actin modifier = cytoskeleton assembly modification | HUVEC TNFa F-actin phalloidin imaging, high content | inhibition, % at 2 µM | hit rate 0.18% among 91,000 | AID 836;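 active = inhibition above the batch mean plus 3 SD and confirmed as a hit by visual image inspection, cut at about 30% in these data, passing the limit was not always enough; inconclusive = above the inhibition threshold but rejected on visual inspection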
The depositor's hits bear a star; [ ] = another dose, or the depositor's remark.

For COc1ccc(Oc2ncnc3c2oc2ccc(Br)cc23)cc1 the results were ERb SRC1 inh 30, Candida biofilm 8, ERa coact inh 43 and ERa SRC1 pot 416*.
O=C(Cc1ccc(Br)cc1)N(Cc1ccccc1)c1ccccn1 was read as E-sel TNF inh 20.
`C#CCCCCCCC#CCN(C)C` gave E-sel TNF inh -8.
`CCSc1nnc(NC(=O)C(C)Sc2nc3ccccc3[nH]2)s1` (stereo not given) gave E-sel TNF inh 6.
`O=C(Nc1ccc(N2CCOCC2)cc1)C1CCCN(S(=O)(=O)c2cccc(C(F)(F)F)c2)C1` (stereo not given) gave ERb SRC1 inh 85*[fluorescence artefact?], Candida biofilm 1, ERa coact inh -4, E-sel TNF inh 20, ERa SRC1 pot 104 and F-actin modifier -1.
Screening CCOC(=O)Cc1csc(NC(=O)CCCN2C(=O)c3ccccc3C2=O)n1 returned ERb SRC1 inh -13, Candida biofilm 5, ERa coact inh 3, E-sel TNF inh 0, ERa SRC1 pot 109 and F-actin modifier 16.
`COc1ccc(CNC(=O)c2cc(-c3cccs3)on2)cc1` gave ERb SRC1 inh 51*[fluorescence artefact?], Candida biofilm 11, ERa coact inh 76*, ERa SRC1 pot 156 and F-actin modifier 0.
For N#CC1=C(SCC(=O)Nc2cccc3cccnc23)NC(=O)C(C#N)C12CCCCC2 (stereo not given) the results were ERb SRC1 inh 51*, Candida biofilm 8, ERa coact inh 66*[fluorescence artefact?], E-sel TNF inh -31, ERa SRC1 pot 51 and F-actin modifier 5.
CCCc1nc2sc3ccccc3c(=O)c2c(=O)n1Cc1ccco1 was read as ERb SRC1 inh 64*, Candida biofilm 5, ERa coact inh 70*[fluorescence artefact?], E-sel TNF inh 17, ERa SRC1 pot 69 and F-actin modifier 5.
Screening CCCCSc1nc2c(cnn2-c2ccc(F)cc2)c(=O)[nH]1 returned ERb SRC1 inh 32, Candida biofilm 2, ERa coact inh 28, ERa SRC1 pot 209*[fluorescence artefact?] and F-actin modifier 4.
For Cc1nn(Cc2ccc(Cl)cc2)c(C)c1NC(=O)c1cc(-c2ccc3c(c2)OCO3)on1 the results were ERb SRC1 inh 19, Candida biofilm 9, ERa coact inh 70*[fluorescence artefact?], ERa SRC1 pot 74 and F-actin modifier 6.
Screening CCCCn1c2nc3ccccc3nc2c2c(=O)n(-c3ccccc3)cnc21 returned E-sel TNF inh 92*.
CCCNC(=O)C1CCN(S(=O)(=O)c2c(C)noc2/C=C\c2ccc(OC)cc2)CC1 was read as ERb SRC1 inh 3, Candida biofilm 9, ERa coact inh 0, E-sel TNF inh 76*, ERa SRC1 pot 110 and F-actin modifier -14.
For O=C(NC(=S)N(CCCCO)C1CCCCC1)c1sc2ccccc2c1Cl the results were E-sel TNF inh -48 and F-actin modifier 15.
Screening COC(=O)c1sccc1NC(=O)CN(C)NS(=O)(=O)c1ccc(F)cc1 returned E-sel TNF inh -14 and F-actin modifier -11.
S=c1[nH]nc(COc2ccc(Cl)cc2)o1 was read as ERb SRC1 inh -13, Candida biofilm 0, ERa coact inh -18 and ERa SRC1 pot 115.
Screening N#Cc1c(N)nc2c(c1-c1ccc3c(c1)OCO3)CCCCCC2 returned ERb SRC1 inh -12, Candida biofilm -1, ERa coact inh -7, E-sel TNF inh -28 and ERa SRC1 pot 109.
Screening O=C(Cn1nc(Cl)nc1Cl)c1cc2ccccc2oc1=O returned ERb SRC1 inh 37, Candida biofilm 1, ERa coact inh 55*[fluorescence artefact?], ERa SRC1 pot 81 and F-actin modifier -5.
CC(C)(C)C(=O)CNCC(=O)C(C)(C)C was read as E-sel TNF inh 5.
`CC1(C)CC2CC(C)(CN2S(=O)(=O)c2cccc(N)c2)C1` (stereo not given) gave ERb SRC1 inh 0, Candida biofilm 4, ERa coact inh -8, E-sel TNF inh -1, ERa SRC1 pot 237*[fluorescence artefact?] and F-actin modifier -13.
CCCC1=[N+](CC)CCn2c(C)ccc21 was read as ERb SRC1 inh -9, Candida biofilm 6, ERa coact inh -3, E-sel TNF inh -39, ERa SRC1 pot 115 and F-actin modifier 1.
Screening COc1cccc(/C=C/C(=O)OCC(=O)Nc2ccc(Cl)c(S(=O)(=O)N(C)C)c2)c1 returned E-sel TNF inh 69*.
Screening O=C(/C=C/c1ccccc1Cl)NCc1cccs1 returned E-sel TNF inh 43.
For COc1ccc(S(=O)(=O)Nc2cc3c(cc2C(C)=O)OCO3)cc1 the results were E-sel TNF inh -20.
For O=C(CCN1C(=O)c2ccccc2C1=O)Nc1ccc(F)cc1 the results were ERb SRC1 inh -2, Candida biofilm 0, ERa coact inh 85*[fluorescence artefact?], E-sel TNF inh 1, ERa SRC1 pot 118 and F-actin modifier 4.
Screening O=C(NC(=O)c1cccc(OC(F)(F)C(F)F)c1)OC1CCS(=O)(=O)C1 (stereo not given) returned ERb SRC1 inh -4, Candida biofilm 3, ERa coact inh -3, E-sel TNF inh 54* and ERa SRC1 pot 110.
`Cn1c(=O)[nH]c(=O)c2c1nc(CN1CCN(Cc3ccccc3)CC1)n2CC(N)=O` gave ERb SRC1 inh -8, Candida biofilm -3, ERa coact inh -1, E-sel TNF inh 50* and ERa SRC1 pot 117.
`NS(=O)(=O)c1ccc(CCNC(=O)COC(=O)C2CCCN2C(=O)c2cccs2)cc1` (stereo not given) gave ERb SRC1 inh 9, Candida biofilm 5, ERa coact inh -3, E-sel TNF inh 8, ERa SRC1 pot 123 and F-actin modifier -7.
Screening CCCCCCn1c(=O)[nH]c2nc3cc(N)ccc3nc2c1=O returned E-sel TNF inh -9.
`N#Cc1ccc(NC(=O)c2cc3cc4c5c(c3oc2=N)CCCN5CCC4)cc1` gave ERb SRC1 inh 49, Candida biofilm 10, ERa coact inh 64* and ERa SRC1 pot 71.
For CN1C(=O)CS(=O)c2ccc(C(=O)NCCC3=CCCCC3)cc21 (stereo not given) the results were ERb SRC1 inh -8, Candida biofilm 21*, ERa coact inh -8, E-sel TNF inh -20, ERa SRC1 pot 104 and F-actin modifier 18.
CCOc1ccc2nc(SCC#N)c(C#N)cc2c1 was read as ERb SRC1 inh 12, Candida biofilm 5, ERa coact inh 12, E-sel TNF inh -4, ERa SRC1 pot 252* and F-actin modifier 16.
